Source: PubChem (National Center for Advancing Translational Sciences (NCATS))
HT1080 IDH1KD tx – qHTS for induction of synthetic lethality in tumor cells producing 2HG: qHTS for the HT-1080-IDH1KD cell line; AID 686971, 2013; Potency, µM (top dose mostly 46.1 µM), inactives show at the highest dose activity, negative = toxicity, most hits filed as cytotoxic; HT-1080 IDH1 knockdown viability, ATP luminescence, 48 h; 360,000 compounds, 2% hits;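 further: potency means the concentration at half of the fitted maximal effect; 0% = DMSO wells and -100% = cell-free medium wells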
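HT-1080-IDH1KD cells (IDH1 knocked down), 750/well in RPMI with 5% FBS, treated with compound 48 h at 37 degrees C. Viability by CellTiter-Glo luminescence, normalised to DMSO and no-cell wells; concentration-response curves classed.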
TDP1 cell noCPT – qHTS for Inhibitors of human tyrosyl-DNA phosphodiesterase 1 (TDP1): qHTS in cells in absence of CPT. Potency, µM (titrated, usually from 46.2 µM), for the others: at the top dose activity change, negative = growth inhibition, most hits filed as inhibitors. AID 686978, 2013. 420,000 compounds, 15% hits. DT40 Tdp1-/- hTDP1 cells, no CPT, ATP luminescence, 48 h; further: potency means the concentration at half of the fitted maximal effect; nearly all actives have a fitted effect of over 55% in size
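No-CPT arm: Tdp1-/-;hTDP1 DT40 cells (400/well) plus compounds, incubated ≥48 hr at 37 °C. Readout CellTiter-Glo luminescence.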
12-LOX inh – Primary qHTS assay for inhibitors of human arachidonate 12S-lipoxygenase (ALOX12): Round 2 | Polyunsaturated fatty acid lipoxygenase ALOX12 (Homo sapiens), P18054 | purified 12hLO, xylenol orange hydroperoxide absorbance | Potency, µM (doses to about 108 µM), inactives show top-dose activity change, negative = inhibition, usual class: inhibitors | 580,000 compounds, 1.1% hits | AID 1671190, 2021; further: potency means the concentration at half of the fitted maximal effect
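Purified human 12hLO (150 nM final) in 25 mM Hepes, 0.01% Triton X-100, pH 7.0 was preincubated 15 min at room temperature with compound. Then 40 uM arachidonic acid was added, 30 min. Hydroperoxide was read by Fe-XO absorbance ratio 573/405 nm.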
HT1080NT lethal – qHTS for induction of synthetic lethality in tumor cells producing 2HG: qHTS for the HT-1080-NT fibrosarcoma cell line. HT-1080-NT fibrosarcoma viability, CellTiter-Glo ATP luminescence, 48 h. Potency, µM (top dose mostly 46.1 µM), for the others: at the highest dose activity, negative = less viability, actives largely listed as cytotoxic. 360,000 compounds, 1.6% hits. AID 686970, 2013;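 further: NT is the 2HG producing partner of a matched IDH1 knockdown line; potency means the concentration at half of the fitted maximal effect; 0% = DMSO-treated cells and -100% = media-only wells without cells; nearly all actives have a fitted effect of over 55% in size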
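Toxicity toward the 2HG-producing NT line was scored as %Activity, normalised to DMSO and no-cell wells, from CellTiter-Glo luminescence after 48 hours' treatment.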
DT40 TDP1 CPT – qHTS for Inhibitors of human tyrosyl-DNA phosphodiesterase 1 (TDP1): qHTS in cells in presence of CPT. chicken DT40 Tdp1-/-;hTDP1 cells + 20 nM CPT, ATP luminescence, 48 h. Potency, µM (doses to about 46.2 µM), without a hit: at the top dose activity change, negative = growth inhibition, most hits filed as inhibitors. 420,000 compounds, 12% hits; further: potency means the concentration at half of the fitted maximal effect; nearly all actives have a fitted effect of over 55% in size
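Cell growth measured by CellTiter-Glo luminescence after a minimum 48 h, 37 C compound exposure with 20 nM CPT in Tdp1-knockout DT40 cells stably expressing hTDP1, seeded 400/well; qHTS titration format.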
IL1B secr inh – qHTS for Inhibitors of Inflammasome Signaling: IL-1-beta AlphaLISA Primary Screen. THP-1 LPS/ATP IL-1B secretion, AlphaLISA, 16 h; active compounds read low. 360,000 compounds, 4.7% hits. AID 743279, 2014. activity change, % at 57.5 µM; in the data active means activity change below about -50%; inconclusive means mostly about -30% to -49%
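THP-1 cells pretreated 1 hr with compounds (up to 57.5 uM final), then stimulated with LPS (250 ng/mL final) plus ATP (1.25 mM final); secreted IL-1B measured by AlphaLISA after 16 hr, decreased signal indicating inhibition.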
Starred values were filed as active, the others as inactive; ? = inconclusive; . = no result shown; [ ] = another dose, or the depositor's remark. The entries come from a sample that favours hits as a whole. Unless noted, the call rests on the fitted dose curve; in most records, active means well fitted curve in the direction sought with a large enough effect; inconclusive means small, poorly fitted or top-dose-only effect, or another doubt; inactive means no such curve, though single readings can be large; an effect the other way counts as inactive or inconclusive. Unless noted, on the % scale 0 is the no-effect control and ±100 the full control effect.

SMILES	HT1080 IDH1KD tx	TDP1 cell noCPT	12-LOX inh	HT1080NT lethal	DT40 TDP1 CPT	IL1B secr inh
COc1ccc(OC)c(/C=C/C(=O)OCC(=O)Nc2cccc(C(C)=O)c2)c1	20%	?	-20%	17%	16µM*	8
COC(=O)C1=CN(c2ccc(F)cc2)C=C(C(=O)OC)C1c1cccc(Br)c1	-1%	?	-10%	14%	23µM*	?
C[C@@]12C(=O)Nc3ccc(Cl)cc3C(=O)N1[C@H]1c3ccccc3OC[C@@H]1[C@@H]2c1ccccc1	-24%	?	.	-21%	?	?
Cc1cc(C)cc(Nc2cc(C(=O)NCCCOC(C)C)c3ccccc3n2)c1	.	.	15%	.	.	.
Cc1cc(N2CCN(c3ccccc3)CC2)nc(-n2nc(C)cc2C)n1	1.1µM*	5.2µM*	17%	0.71µM*	4.6µM*	-8
Cc1ccc2[nH]c3c(N4CCOCC4)ncnc3c2c1	?	?	36%	-29%	?	-20
CC(C)(CO)N=C1NS(=O)(=O)c2cc([N+](=O)[O-])ccc21	2%	?	-10%	0%	-17%	57
Cc1cccc(C)c1NC(=O)C1(C)CCc2nc3ccccc3n21 (stereo not given)	.	.	-10%	.	.	.
Cc1ccc(NC(=O)CN2C(=O)S/C(=C/c3ccncc3)C2=O)cc1	-13%	?	185%	-3%	16µM*	-5
COc1ccc(CCC(=O)N2CCC3(CC2)CC(C(=O)N2CCOCC2)N(C)C3)cc1 (stereo not given)	.	.	40%	.	.	.
Cc1cc(C)n(Cc2ccc(C(=O)N/N=C/c3ccc(-c4ccc([N+](=O)[O-])cc4)o3)o2)n1	?	10µM*	?	?	?	-1
OC(c1cc(F)cc(Cl)c1)c1ncc(-c2cccc(C(F)(F)F)c2)[nH]1 (stereo not given)	?	13µM*	-10%	?	16µM*	-8
O=[N+]([O-])c1ccc(Cl)c(/C=N/n2c(-c3ccncc3)n[nH]c2=S)c1	?	?	?	-7%	18µM*	39
Cc1cc(N=O)no1	.	.	-3%	.	.	.
Cc1ccc(S(=O)(=O)N[C@H](C(=O)OCC(=O)N2N=C(c3ccc(Cl)cc3)CC2c2ccco2)C(C)C)cc1 (stereo not given in full)	-8%	23µM*	?	-10%	23µM*	-18
COc1ccc(-n2nc(C(=O)N3CCN(c4ccc(F)cc4)CC3)c3c4ccccc4n(C)c3c2=O)cc1	.	3%	-22%	.	1%	.
CC(C)C[C@@H](COc1ccccc1)N1CCN(CCc2ccccc2)CCC1=O	-7%	21µM*	11%	-3%	11µM*	-3
CCOC(=O)c1cc(-c2ccccc2)n(CC(=O)NCc2ccc(C)cc2)c1C	.	8.2µM*	-14%	.	?	.
COc1ccc(Br)cc1CNC(=O)Cn1c(=O)c2cccn2c2ccc(F)cc21	.	13µM*	?	.	4.6µM*	.
COc1ccc(Nc2nc(OC)nc(OC)n2)cc1	3%	-5%	25%	18%	1%	3
C/C(=N/NC(=O)c1ccc(C)cc1C)c1cccc2ccccc12	.	.	-3%	.	.	.
